Screens: PubChem BioAssay, National Center for Advancing Translational Sciences (NCATS)
PLK1 PBD block = qHTS for Inhibitors of PLK1-PDB (polo-like kinase 1 - polo-box domain): Primary Screen. Serine/threonine-protein kinase PLK1 (Homo sapiens), P53350. Plk1 PBD binding of FITC phosphopeptide, fluorescence polarization. Potency, µM, actives largely listed as inhibitors. hit rate 2.8% among 360,000; further: series mostly up to about 57 µM; nearly all actives have a fitted effect of over 65% in size
Sfp inh = qHTS Assay for Inhibitors of Bacillus subtilis Sfp phosphopantetheinyl transferase (PPTase) | Biochemical Sfp PPTase activity, qHTS | hit rate 3.5% among 310,000 | Potency, µM, hits mostly inhibitors;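 further: the enzyme is Sfp with the accession as filed and its product quenches rhodamine fluorescence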
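Reaction rates are the 30-min fluorescence difference (ex 525, em 598 nm) in wells containing 15 nM Sfp, 5 uM rhodamine-CoA and 12.5 uM BHQ-2-YbbR at pH 7.6 with 10 mM MgCl2.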
BAZ2B inh = qHTS Assay for Inhibitors of BAZ2B. AID 504333, 2011. Potency, µM (series often up to 114 µM), most hits filed as inhibitors. AlphaScreen BAZ2B-H3K14Ac peptide displacement. hit rate 4.4% among 360,000. Bromodomain adjacent to zinc finger domain protein 2B (Homo sapiens), Q9UIF8; further: nearly all actives have a fitted effect of over 60% in size
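In this displacement format the biotinylated H3(5-23) peptide acetylated at Lys14 serves as ligand at 50 nM, with BAZ2B at 50 nM in PBS pH 7.4 containing 0.01% Tween-20. Donor and acceptor beads are 10 ug/mL final.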
JMJD2A Tudor inh = qHTS Assay for Inhibitors of JMJD2A-Tudor Domain; AlphaScreen JMJD2A-Tudor / H3K4me3 peptide binding; AID 504339, 2011; hit rate 4.4% among 390,000; Potency, µM (titrated, usually from 114 µM), usual class: inhibitors; Lysine-specific demethylase 4A (Homo sapiens), O75164; further: nearly all actives have a fitted effect of over 50% in size
HP1b chromo inh = HTS for Inhibitors of HP1-beta Chromodomain Interactions with Methylated Histone Tails; Chromobox protein homolog 1 (Homo sapiens), P83916; AlphaScreen HP1-beta / biotin-H3K9me3 peptide binding; Potency, µM (titrated, usually from 114 µM), hits mostly inhibitors; hit rate 0.56% among 390,000; further: nearly all actives have a fitted effect of over 70% in size
Target sequence (P83916 whole entry, looked up): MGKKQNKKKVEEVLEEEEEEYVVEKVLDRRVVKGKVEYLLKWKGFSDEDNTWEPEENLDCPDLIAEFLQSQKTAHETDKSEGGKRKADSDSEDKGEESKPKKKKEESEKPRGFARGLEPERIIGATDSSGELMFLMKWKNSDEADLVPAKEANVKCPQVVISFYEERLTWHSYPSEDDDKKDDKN
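HP1-beta protein (50 nM final) preincubated 30 min at room temperature with biotinylated H3(1-18)K9me3 peptide (50 nM) in PBS pH 7.4, 0.01% Tween-20, then compound added for 30 min. AlphaScreen streptavidin donor/nickel chelate acceptor beads (10 ug/mL final), 30 min dark, luminescence read.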
G9a inh = qHTS Assay for Inhibitors of Histone Lysine Methyltransferase G9a | Potency, µM (top dose mostly 102 µM), hits mostly inhibitors | Histone-lysine N-methyltransferase EHMT2 (Homo sapiens), Q96KQ7 | hit rate 8.8% among 350,000 | G9a H3K9 monomethylation, AlphaScreen, 2 h; further: nearly all actives have a fitted effect of over 75% in size
Target sequence (Q96KQ7 913-1193 limits assumed): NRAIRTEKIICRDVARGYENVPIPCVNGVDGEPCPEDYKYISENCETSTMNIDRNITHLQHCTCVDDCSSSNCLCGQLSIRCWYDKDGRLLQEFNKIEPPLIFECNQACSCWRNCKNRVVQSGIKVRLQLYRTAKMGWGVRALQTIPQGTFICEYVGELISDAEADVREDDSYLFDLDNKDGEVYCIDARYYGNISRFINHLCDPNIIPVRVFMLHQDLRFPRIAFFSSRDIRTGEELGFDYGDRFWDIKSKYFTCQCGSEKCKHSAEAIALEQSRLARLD
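Quantitative HTS format: methyltransferase activity on a biotin-tagged H3K9 peptide is measured by AlphaScreen, using a rabbit anti-monomethyl-H3K9 antibody with streptavidin donor and anti-IgG acceptor beads. Final levels are 20 nM enzyme, 500 nM peptide, 20 uM SAM; 2 h RT.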
A number is an active result; – = inactive; ? = inconclusive; · = no result shown; [ ] = dose if it differs, or a comment. Most compounds without a hit are left out; they make up all but 12% or so of the library. The call rests on the fitted dose curve; in most records, active means well fitted curve in the direction sought with a large enough effect; inconclusive means small, poorly fitted or top-dose-only effect, or another doubt; inactive means no such curve, though single readings can be large; an effect the other way counts as inactive or inconclusive.

SMILES	PLK1 PBD block	Sfp inh	BAZ2B inh	JMJD2A Tudor inh	HP1b chromo inh	G9a inh
NC(=S)NN=C1c2ccccc2-c2c(F)c(F)c(F)c(F)c21	8.4µM	·	·	?	?	·
O=C(CSc1ccc2ccccc2c1)Nc1ncccn1	–	–	–	–	–	44.7µM
COCCn1c(=S)[nH]c2cc(C(=O)N3CC(C)CC(C)C3)ccc2c1=O (configuration not stated)	–	–	–	–	–	–
COCCn1c(C)c(C)c(S(=O)(=O)c2ccccc2)c1N	–	–	?	–	–	35µM
O=C(Cn1nc(-c2ccc(Cl)cc2)c2ccccc2c1=O)NCC1CCCO1 (configuration not stated)	13µM	–	–	35µM	?	–
Cc1ccc(C2=NS(=O)(=O)N(C)C(C(=O)NC(C)c3ccccc3)=C2)cc1 (configuration not stated)	–	–	–	–	–	–
Cc1cc(C(=O)N/N=C/c2c(CO)cnc(C)c2O)c2ccccc2n1	–	–	25µM	50µM	–	–
CCN1/C(=C2\OC(=S)N(C)C2=O)C=Cc2ccccc21	–	–	·	–	–	–
CCc1ccc2oc(=O)cc(CN3CCN(c4ccc(F)cc4)CC3)c2c1	–	–	–	–	–	50µM
O=C(NNS(=O)(=O)c1ccccc1Cl)C1COc2ccccc2O1 (configuration not stated)	18.9µM	·	·	–	–	·
Cc1cc(OCC[N+]2(C)CCCCC2)nc2ccccc12	–	–	–	40µM	–	?
Cc1ccc(NC(=O)Cn2c(=O)n(Cc3ccccc3)c(=O)c3c(C)c(C)sc32)c(C)c1	·	·	–	–	–	–
CCN1C(=O)[C@H]2[C@@H](c3ccc(OC)cc3)N[C@]3(CCCN(Cc4ccc(C(F)(F)F)cc4)C3=O)[C@H]2C1=O	–	·	·	·	·	·
COc1ccccc1C1CC(c2cccs2)=Nc2ccccc2S1 (configuration not stated)	–	50.1µM	–	–	–	–[12.7 µM]
CCCN1C(=O)CC(c2ccco2)Sc2ccccc21 (configuration not stated)	–	35µM	–	?	–	?
Cn1c(=O)c2c(nc(NCc3ccccc3)n2C)n(C)c1=O	–	–	–	–	–	–[12.7 µM]
CC(C)(C)NC(=O)C(=O)NNC(=O)c1ccco1	–	79.4µM	56.2µM	–	–	–
CCCCN(C(C)=O)c1c(CC)nc2ccc(C(=O)NCc3cccs3)cn12	–	·	·	·	·	·
COc1ccc(C)cc1NC(=O)C(c1ccccc1)N1CCNC(=O)C1 (configuration not stated)	·	–	–	·	·	50µM
C=CCOC(=O)C(=O)/C=C/c1csc2ccccc12	?	39.8µM	?	?	–	?
CC(NC(=O)CN1CCc2ccccc21)c1ccccc1 (configuration not stated)	–	–	–	–	–	25µM
Nc1ccc2c(c1)C(=O)N(c1ccc3ccccc3c1)C2=O	·	·	·	–	–	·
COc1cc(/C=C/C(O)=C/C(=O)/C=C/c2ccc(O)cc2)ccc1O	–	·	?	?	–	–[0.501 µM]
Cn1c(=O)c2ncn(CC(=O)NCCOCc3ccccc3Cl)c2n(C)c1=O	–	–	–	–	–	–
Cc1ccc(NC(=O)C2CC(O)CN2C(=O)OCc2ccccc2)cc1C (configuration not stated)	–	–	–	–	–	–
SMILES	PLK1 PBD block	Sfp inh	BAZ2B inh	JMJD2A Tudor inh	HP1b chromo inh	G9a inh
COc1ccc(C(=O)C2C3C4COC(O4)C(=O)C3C3C=Cc4ccccc4N32)c(OC)c1 (configuration not stated)	·	79µM	·	·	·	·
COc1ccc(NC(=O)Nc2cccc3c2O[C@H](CN(C)C(=O)Nc2ccc4c(c2)OCO4)[C@@H](C)CN([C@H](C)CO)C3=O)cc1	–	·	·	–	–	·
Cc1ccccc1NC(=O)CCNS(=O)(=O)c1ccc2c(c1)CCC(=O)N2	–	–	–	–	–	–
COCCN(CC(=O)Nc1cccc(S(=O)(=O)N2CCCC2)c1)Cc1nc2ccccc2c(=O)[nH]1	–	·	–	–	–	50µM
Clc1ccc(-c2csc(=Nc3ccccc3)n2Cc2ccc3c(c2)OCO3)cc1	·	·	?	?	?	12.6µM
CCOC(=O)C(=CNNc1ccccc1)C(=O)OCC	?	?	?	79µM	–	2µM
COc1ccc(C2=NS(=O)(=O)N(C)C(C(=O)Nc3ccc(OC(F)(F)F)cc3)=C2)cc1	·	·	–	–	–	14µM
Cc1nc2c(OCCC3CCCCC3)cccn2c1N(C)C(=O)CCC1CCCC1	–	·	·	·	·	·
Cc1ccc(N(CC(O)Cn2c3ccccc3c3ccccc32)S(C)(=O)=O)cc1 (configuration not stated)	–	–	–	–	–	–[12.7 µM]
COC(=O)C(C)Sc1nc2ccsc2c(=O)n1Cc1ccccc1 (configuration not stated)	–	–	–	–	–	–
Cc1nc2ccccc2c(=O)n1/N=C/c1ccccc1F	–	–	–	–	–	–
CCCOC(=O)NCCCN(C)C	·	–	·	·	·	·
Cc1ccc(-c2cnc3c(c2)C(=O)N([C@H](C)CO)C[C@H](C)[C@@H](CN(C)Cc2ccccc2F)O3)cc1	–	·	·	·	·	·
CCCNS(=O)(=O)c1ccc2nc(NC(=O)c3ccc(F)cc3)sc2c1	·	·	–	50.1µM	?	1.41µM
O=C(COC(=O)c1cncc(Br)c1)NCCC1=CCCCC1	–	–	–	–	–	50.1µM
O=C(O)CSCC(=O)c1ccccc1	–	–	·	–	–	–
CCC(CO)Oc1cc(NCc2ccccc2)c2ncn(C(C)C)c2c1 (configuration not stated)	–	·	·	?	–	·
COc1cccc(NC(=O)CN(C)C(=O)c2cccnc2Sc2ccc(C)c(C)c2)c1	–	·	–	–	–	–
Oc1c(Cl)cc(Cl)cc1/C=N/NC(=S)NC1CC2C=CC1C2 (configuration not stated)	?	–	7.94µM	50.1µM	–	–
COC(=O)C1=C(c2ccccc2)c2ccccc2S(=O)(=O)N1CC(=O)Nc1ccccc1Cl	·	·	–	–	–	–
